Source: PubChem BioAssay AID1671202 (University of Kansas High Throughput Screening Laboratory, 2021)
“And” between values parts separate entries of the source, which are not always exact repeats. Equal values may be shown once. About 6,900 (3.6%) of roughly 190,000 compounds were called active. This is one part of a sample in which actives are shown more often than they occur. Rule as the data show it: active = inhibition above about 50%; inactive = the rest. Where a structure was tested more than once in an assay, its records may differ in their call.

biological target: Huntingtin (Homo sapiens) (UniProt P42858); experiment: mutant huntingtin-calmodulin interaction inhibitors – biochemical, AlphaScreen, primary screen (AID 1671202); details: AlphaScreen His-mHTT/GST-CaM binding, luminescence; at 15 µM, stronger effect = higher value;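 as to inhibition: 0% = both proteins with DMSO and 100% = one protein alone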
Sequence (P42858 whole entry, looked up, stated change not applied): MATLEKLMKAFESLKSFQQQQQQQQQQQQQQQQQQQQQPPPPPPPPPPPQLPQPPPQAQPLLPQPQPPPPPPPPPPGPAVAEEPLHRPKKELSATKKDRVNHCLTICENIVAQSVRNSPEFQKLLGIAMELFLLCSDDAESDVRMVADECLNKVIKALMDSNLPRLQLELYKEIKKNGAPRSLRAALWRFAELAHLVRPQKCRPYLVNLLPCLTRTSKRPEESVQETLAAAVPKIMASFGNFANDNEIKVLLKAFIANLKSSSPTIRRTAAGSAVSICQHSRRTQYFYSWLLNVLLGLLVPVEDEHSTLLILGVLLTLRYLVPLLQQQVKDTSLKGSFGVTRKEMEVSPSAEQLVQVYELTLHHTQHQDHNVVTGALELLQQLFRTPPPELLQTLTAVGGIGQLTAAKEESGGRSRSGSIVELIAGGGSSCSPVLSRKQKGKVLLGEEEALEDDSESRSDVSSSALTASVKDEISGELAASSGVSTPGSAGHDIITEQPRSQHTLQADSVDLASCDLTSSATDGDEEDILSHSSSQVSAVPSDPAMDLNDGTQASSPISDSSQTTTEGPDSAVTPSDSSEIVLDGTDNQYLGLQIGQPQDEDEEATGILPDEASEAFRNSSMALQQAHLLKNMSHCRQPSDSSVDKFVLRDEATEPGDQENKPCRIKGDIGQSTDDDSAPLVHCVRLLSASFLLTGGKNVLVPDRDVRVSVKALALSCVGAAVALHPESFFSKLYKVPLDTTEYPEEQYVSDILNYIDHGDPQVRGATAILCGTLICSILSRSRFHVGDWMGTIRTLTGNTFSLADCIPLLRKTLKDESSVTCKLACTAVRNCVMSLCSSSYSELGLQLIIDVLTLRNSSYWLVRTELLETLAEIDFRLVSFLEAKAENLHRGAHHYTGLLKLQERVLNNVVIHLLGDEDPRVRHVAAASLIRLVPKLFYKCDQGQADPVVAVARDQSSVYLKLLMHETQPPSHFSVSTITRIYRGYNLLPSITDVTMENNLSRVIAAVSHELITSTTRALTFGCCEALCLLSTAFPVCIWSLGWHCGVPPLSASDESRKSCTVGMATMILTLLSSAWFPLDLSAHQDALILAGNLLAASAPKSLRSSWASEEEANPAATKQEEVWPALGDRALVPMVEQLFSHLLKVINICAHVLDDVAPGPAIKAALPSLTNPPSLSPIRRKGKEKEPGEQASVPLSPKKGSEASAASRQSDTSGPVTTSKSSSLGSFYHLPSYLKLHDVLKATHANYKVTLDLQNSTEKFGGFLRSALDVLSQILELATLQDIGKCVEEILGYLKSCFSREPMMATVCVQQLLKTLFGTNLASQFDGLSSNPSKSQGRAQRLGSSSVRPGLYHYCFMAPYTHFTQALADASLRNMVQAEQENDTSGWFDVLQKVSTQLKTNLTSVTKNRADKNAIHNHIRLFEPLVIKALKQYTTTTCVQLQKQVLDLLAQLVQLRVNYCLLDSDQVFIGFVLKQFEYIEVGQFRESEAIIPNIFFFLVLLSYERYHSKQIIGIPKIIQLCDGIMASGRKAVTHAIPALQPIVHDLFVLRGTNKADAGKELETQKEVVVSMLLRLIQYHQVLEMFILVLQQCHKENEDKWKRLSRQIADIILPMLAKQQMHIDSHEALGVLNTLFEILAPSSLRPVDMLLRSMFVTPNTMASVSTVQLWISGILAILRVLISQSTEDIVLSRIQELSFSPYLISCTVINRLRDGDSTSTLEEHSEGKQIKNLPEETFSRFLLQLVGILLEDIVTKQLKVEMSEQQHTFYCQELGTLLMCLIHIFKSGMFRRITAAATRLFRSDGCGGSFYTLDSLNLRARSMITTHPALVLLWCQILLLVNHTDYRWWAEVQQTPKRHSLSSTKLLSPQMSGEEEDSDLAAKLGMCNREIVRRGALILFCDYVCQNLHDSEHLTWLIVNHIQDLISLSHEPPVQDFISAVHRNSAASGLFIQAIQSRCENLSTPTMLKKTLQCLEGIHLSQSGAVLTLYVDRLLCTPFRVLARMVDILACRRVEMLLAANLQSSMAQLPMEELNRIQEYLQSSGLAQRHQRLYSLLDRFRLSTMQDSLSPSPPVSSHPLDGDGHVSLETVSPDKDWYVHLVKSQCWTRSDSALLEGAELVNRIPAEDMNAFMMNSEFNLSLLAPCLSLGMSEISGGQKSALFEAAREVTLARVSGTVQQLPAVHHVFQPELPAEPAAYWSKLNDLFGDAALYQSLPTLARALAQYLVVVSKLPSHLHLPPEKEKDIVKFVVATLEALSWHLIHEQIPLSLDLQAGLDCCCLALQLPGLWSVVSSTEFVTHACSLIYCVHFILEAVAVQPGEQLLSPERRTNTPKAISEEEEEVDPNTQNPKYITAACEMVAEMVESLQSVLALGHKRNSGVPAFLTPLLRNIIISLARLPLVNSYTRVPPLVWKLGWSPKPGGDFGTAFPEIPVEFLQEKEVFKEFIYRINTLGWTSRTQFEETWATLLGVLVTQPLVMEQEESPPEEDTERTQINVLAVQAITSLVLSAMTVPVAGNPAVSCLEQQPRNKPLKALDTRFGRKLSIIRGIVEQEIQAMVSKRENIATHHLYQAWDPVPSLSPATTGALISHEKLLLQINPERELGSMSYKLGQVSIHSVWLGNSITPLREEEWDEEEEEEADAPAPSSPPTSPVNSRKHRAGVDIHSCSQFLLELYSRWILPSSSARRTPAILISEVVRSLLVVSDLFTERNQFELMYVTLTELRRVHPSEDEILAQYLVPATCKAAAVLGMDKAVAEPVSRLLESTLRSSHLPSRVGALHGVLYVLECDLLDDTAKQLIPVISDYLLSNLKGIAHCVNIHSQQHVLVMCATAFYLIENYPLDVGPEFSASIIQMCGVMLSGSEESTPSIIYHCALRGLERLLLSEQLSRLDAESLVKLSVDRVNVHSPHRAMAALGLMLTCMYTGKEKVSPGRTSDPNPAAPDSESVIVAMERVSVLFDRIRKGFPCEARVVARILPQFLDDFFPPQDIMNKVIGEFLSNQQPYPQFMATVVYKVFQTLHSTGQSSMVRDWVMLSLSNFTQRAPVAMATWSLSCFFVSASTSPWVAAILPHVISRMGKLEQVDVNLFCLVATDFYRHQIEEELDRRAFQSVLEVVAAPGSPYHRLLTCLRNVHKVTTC

| SMILES | inhibition |
| --- | --- |
| COc1cc([N+](=O)[O-])ccc1N=Cc1c(C)[nH]n(-c2ccccc2C)c1=O | 57% (active) |
| Cc1ccc(NC(=O)Cn2cccc2-c2nnc(C3CCC3)o2)cc1 | 12.1% (inactive) |
| COc1ccc(C2=NOC(C(=O)N3CCN(c4ccccc4)CC3)C2)cc1 (configuration not stated) | -6.03% (inactive) |
| Cc1ccc(C)c(N2CCN(C(=O)c3cc4ccncc4n3C)CC2)c1 | 48.1% (inactive) |
| Cc1ccc(C(=O)COc2ccccc2Cl)cc1C | -114% (inactive) |
| CC1(C)C2CCC1(C)C(OCC(O)CN1CCOCC1)C2 (configuration not stated) | 2.6% (inactive) |
| CCCc1ccc(Oc2cn[nH]c2-c2ccc(OC)cc2O)cc1 | 51% (active) |
| COc1cc(OC)cc(C(=O)N2CCc3c(c(C(=O)NCc4cccc(C)c4)nn3C)C2)c1 | 40.8% (inactive) |
| COc1cc(C(=O)N2CCC(CC(=O)NCc3ccccn3)CC2)cc(OC)c1OC | 19.9% (inactive) |
| Cc1cc2c(N3CCCC(C(=O)Nc4cccc(F)c4)C3)nccc2s1 (configuration not stated) | -8.41% (inactive) |
| CC1=C/C(=N\Oc2ccc3noc4c3c2C(=O)c2ccccc2-4)C(C(C)C)=CC1=O | active |
| Cc1ccc2c(c1)NC1(CCN(C(=O)c3ccccc3)CC1)c1cccn1-2 | 84.3% (active) |
| O=C(O)C1C2CCC3C(CCC21)C3C(=O)O (configuration not stated) | -1.3% (inactive) |
| CCCCC(=O)Nc1n[nH]c(C)c1-c1ccc(Cl)cc1 | 2.8% (inactive) |
| COCCNC(=O)C1Cc2ccccc2N2CCN(c3ccccc3)CC12 (configuration not stated) | 11.4% (inactive) |
| CCN1CCN(c2ncc3c(n2)CCN(Cc2cc(OC)c(OC)cc2OC)C3)CC1 | 23.9% (inactive) |
| CCOC(=O)c1c(NC(=O)c2ccc([N+](=O)[O-])s2)sc2c1CCCC2 | -0.8% (inactive) |
| O=C1NC(=O)/C(=C/c2ccc(-c3ccc([N+](=O)[O-])cc3)o2)S1 | 3% (inactive) |
| Cc1ccc2c(c1)C(=O)N1CCCCC1C(=O)N2CC(=O)NCCN1CCCCCC1 (configuration not stated) | 75% (active) |
| COc1ccc(CNC(=O)C2CC(=O)N(c3ccc(OCc4ccc(F)cc4)cc3)C2)cc1 (configuration not stated) | -13.8% (inactive) |
| CC1=C(C#N)c2nc(N)c(C#N)c(C)c2/C1=C/c1ccccc1[N+](=O)[O-] | 16% (inactive) |

| SMILES | inhibition |
| --- | --- |
| COc1ccc(CCCN)cc1OC | -2.8% (inactive) |
| Cc1ccc(Cc2c(C)nc(C)nc2N2CCN(C(=O)c3ccccc3)CC2)cc1 | 11.3% (inactive) |
| COCCN=C1Nc2ccccc2NC12CCCN(S(=O)(=O)c1cccc(OC)c1)C2 (configuration not stated) | 11.2% (inactive) |
| CC(C)NC(=O)N1CCCC(c2cccc(C(=O)NCc3ccc(Cl)cc3)c2)C1 (configuration not stated) | 2.21% (inactive) |
| COc1cccc(OC)c1C(=O)Nc1sc2c(c1C(N)=O)CCCC2 | 25.3% (inactive) |
| Fc1ccc(Nc2ncc3c(n2)CCN(Cc2ccccc2)C3)cc1 | -7.34% (inactive) |
| CC(C)Cn1c(C2CCN(C(=O)c3n[nH]c4c3CCCC4)C2)nc2ccncc21 (configuration not stated) | 5.16% (inactive) |
| CN1CCC2(CC1)N=C(c1ccc3c(c1)OCO3)CC(c1cc(Cl)ccc1O)N2 (configuration not stated) | 16% (inactive) |
| CN(C)c1ccc(CCCNC(=O)C23CC4CC(CC(C4)C2)C3)cc1 | 1.3% (inactive) |
| CCOc1cccc(C(=O)Nc2ccc(-c3nc4ncccc4o3)cc2)c1 | -4% (inactive) |
| O=C1CC(c2ccc(Cl)cc2)CC2=C1C(c1ccsc1)Nc1ccccc1N2 (configuration not stated) | 4% (inactive) |
| COc1cc(/C=C2/C(=O)N(c3ccc(Cl)c(Cl)c3)N=C2C)cc(Br)c1O | 75% (active) |
| O=C(c1ccc(F)cc1)N1CCC(n2nc(-c3ccsc3)ccc2=O)CC1 | 93.2% (active) |
| Cc1cccc(-c2cc(C3CCN(S(=O)(=O)c4ccc(C#N)cc4)CC3)[nH]n2)c1 | 9.71% (inactive) |
| COc1ccc(CN(CC(=O)NCCc2ccccc2)S(=O)(=O)c2cccnc2)cc1 | -5.6% (inactive) |
| Cc1cc(C)nc(Nc2nc(CC(=O)Nc3nc(-c4ccco4)cs3)cs2)n1 | 83.2% (active) |
| O=C(NCc1ccc2[nH]c3c(c2c1)CCCC3)C1CC1 | 7.3% (inactive) |
| CCCn1ncc(N2CCC(C(=O)NCCCN3CCOCC3)CC2)cc1=O | -2.54% (inactive) |
| O=C(c1cccc(-n2cnnn2)c1)N1CCN(c2ccc(-c3cccs3)nn2)CC1 | 2.8% (inactive) |
| Cc1ccc(CN2CCc3nc(N4CCCC4)ncc3C2)cc1 | 12.2% (inactive) |
| Cc1cccc(NC(=O)c2ccc(F)c(S(=O)(=O)N3CCc4ccccc43)c2)c1 | -8% (inactive) |

| SMILES | inhibition |
| --- | --- |
| Cc1ccccc1N1CCN(C/C=C/c2ccccc2[N+](=O)[O-])CC1 | 35.9% (inactive) |
| Cc1nc(C2CCN(C(=O)c3cccc(F)c3)CC2)sc1C(=O)NCc1cccnc1 | 9.99% (inactive) |
| COc1cccc(C(=O)Nc2c3c(nn2-c2ccc(Cl)cc2)CSC3)c1 | 41% (inactive) |
| COc1cc(OC)c(OC)cc1C=Nc1ccccc1C(=O)O | 5.4% (inactive) |
| CN(C)c1ccc(C(=O)NC2CCN(c3ccccc3)C2=O)cc1 (configuration not stated) | -3.2% (inactive) |
| Cc1ccn2c(-c3csc(Nc4ccc(N)cc4)n3)c(C)nc2c1 | 64.7% (active) |
| CN1CCC(CCNC(=O)c2ccc3[nH]c4c(c3c2)CN(C(=O)C2CCC2)CC4)CC1 | 4.82% (inactive) |
| COc1ccccc1C=C1Oc2cc(C)cc(O)c2C1=O | -4.4% (inactive) |
| CC(NC(=O)COc1ncccn1)c1ccccc1 (configuration not stated) | -13.9% (inactive) |
| COc1cc2c(-c3ccccc3)c(C)oc2cc1CN1CCN(c2ncccn2)CC1 | 62.2% (active) |
| CC(C)(C)C(=O)NC(n1cccnc1=O)C(Cl)(Cl)Cl (configuration not stated) | 2% (inactive) |
| O=C(NCCc1ccc(Cl)cc1)c1cnn2c3c(cnc12)CCCC3 | -0.73% (inactive) |
| COc1cc(C=O)cc(Br)c1OCc1ccccn1 | -0.1% (inactive) |
| O=c1oc2ccccc2cc1-c1csc(N=Cc2ccccc2O)n1 | 26% (inactive) |
| Cc1ccc2oc(C3Nc4ccccc4NC4=C3C(=O)CC(c3cccs3)C4)cc(=O)c2c1 (configuration not stated) | 4.8% (inactive) and 92% (active) |
| COc1cc([N+](=O)[O-])ccc1N=Cc1c(C)[nH]n(-c2ccc(C)c(C)c2)c1=O | 11% (inactive) |
| N#Cc1ccc(Sc2nc3ccccc3o2)c([N+](=O)[O-])c1 | 12% (inactive) |
| COc1ccc(C(=O)NC(C)c2ccccc2)cc1OC (configuration not stated) | -4.5% (inactive) |
| COc1cc(OC)cc(C(=O)Nc2nc(C)c(C)s2)c1 | 9.5% (inactive) |
| Cc1ccccc1-n1nc2c(c1NC(=O)/C=C/c1ccco1)CSC2 | 98% (active) |
